# From PubChem BioAssay (Tox21)
# Values joined by “and” are separate entries in the source; they are usually repeats but may differ in a detail not shown here. Equal values may be shown once. Records with an inconclusive call do not appear. A number with no mark means an inactive call. Active and inactive are the calls of the source. The call rests on the fitted dose curve; in most records, active means well fitted activation curve with a large enough effect in the repeat runs; inconclusive means weak or mixed curves; inactive means flat fitted curve, though single readings scatter.
# Experiment: A CellTox Green Cytotoxicity Assay to monitor cytotoxicity in HEK293 cells - 24 hour (AID 1224875); further: nearly all actives have a fitted effect of over 45% in size
# Conditions: CellTox Green fluorescence; series mostly up to 76.8 µM; activity change: at the top concentration
# In short: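 Cells (HEK293, 600/well) and dye reagent are dispensed together. After 5 h at 37 C, 23 nL compound is pinned in. Plates stay at 37 C for 40 h with fluorescence read at 0h, 8h, 16h, 24h, 32h and 40h.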
# On the % scale 0 is the no-effect control and ±100 the full control effect; potency means the concentration at half of the fitted maximal effect.
SMILES,activity change,Potency
Cc1ccc(-c2c(Cl)nc(C#N)n2S(=O)(=O)N(C)C)cc1,0.0688%,–
CCCN(CC1CC1)c1c([N+](=O)[O-])cc(C(F)(F)F)cc1[N+](=O)[O-],8.86%,–
COc1cc(CC(C)N)cc2c1OCO2 (stereo not drawn),-1.45%,–
O=C(O)CC(Cl)C(=O)O (stereo not drawn),2.56%,–
CCCN(CCCl)c1c([N+](=O)[O-])cc(C(F)(F)F)cc1[N+](=O)[O-],-12%,–
CCOP(=S)(OCC)SCn1nnc2ccccc2c1=O,8.01%,–
CN1C(=O)C(O)N=C(c2ccccc2)c2cc(Cl)ccc21 (stereo not drawn),6.67%,–
CCN(C)N=O,-13.5%,–
C(=NC1CCCCC1)=NC1CCCCC1,–,22 µM (active) and 34.7 µM (active)
CC(C)O.CC(C)O.OCCN(CCO)CCO.OCCN(CCO)CCO.[Ti],-7.61%,–
O=Cc1ccc2c(c1)OCO2,-4.58%,–
CCOC(=O)CBr,0.483%,–
Cc1ccccc1C(=O)Nc1cccc(OC(C)C)c1,14.9%,–
O=C(Nc1ccccc1)Nc1ccnc(Cl)c1,-1.53%,–
Nc1ccc([N+](=O)[O-])cc1[N+](=O)[O-],-6.34%,–
O=C(O)C(F)(F)C(F)(F)C(F)(F)C(F)(F)C(F)(F)C(F)(F)C(F)(F)C(F)(F)C(F)(F)F,1.82%,–
COC(=O)C(Br)CBr (stereo not drawn),-1.4%,–

SMILES,activity change,Potency
[CH3][Sn]([CH3])([Cl])[Cl],–,inactive
O=[N+]([O-])c1ccccc1CCl,-3.66%,–
COC(=O)C(C)N(C(=O)Cc1ccccc1)c1c(C)cccc1C (stereo not drawn),-5.95%,–
C=CC(=O)OCCCCO,-7.71%,–
CCOP(=O)(OCC)O/C(=C/Cl)c1ccc(Cl)cc1Cl,15.1%,–
II,–,38.9 µM (active)
CCOP(=O)(OCC)Oc1ccc([N+](=O)[O-])cc1,–,inactive
C=CC(=O)OCC(C)O (stereo not drawn),-4.65%,–
CN(C)c1ccc(N(C)C)cc1,-9.83%,–
CC(C)=CCOc1c2occc2cc2ccc(=O)oc12,"-2.63% [at 35.3 µM, active compounds read high]",–
c1ccc(CN2CCNCC2)cc1,"-7.8% [at 200 µM, active compounds read high]",–
O=C(CCl)c1ccc(Cl)cc1Cl,–,10.7 µM (active)
COCCOCCO,-0.443%,–
C/C(=C\c1ccccc1)[N+](=O)[O-],-2.45%,–
CC1(C)[C@H](C=C(Cl)Cl)[C@@H]1C(=O)O[C@@H](C#N)c1cccc(Oc2ccccc2)c1,-24%,–
CO/N=C(/C(=O)OC)c1ccccc1COc1ccccc1C,-8.28%,–
